Mtb betalactam = beta-lactam sensitization of Mtb H37Rv. M. tuberculosis H37Rv growth with meropenem, percent inhibition. inhibition, % at 25 µM. 0.27% of 330,000 active; call rule not given here;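 further: growth measured after seven days incubation then overnight dye step; 0% = bacteria only wells and 100% = bacteria with antibiotic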
MazF activator = increases E. coli MazEF RNase cleavage of RNA; 0.32% of 350,000 active; activation, % at 20 µM; FAM/BHQ RNA-DNA oligo cleavage fluorescence, 5 h; AID 504720; in the data active means activation above about 50%
TcdB GH inh = TcdB glycohydrolase inhibition. TcdB glycohydrolase enzymatic assay, plate reader. 0.24% of 350,000 active. inhibition, % at 9.99 µM; in the data active means inhibition above about 10%
Rv3671c protease = inhibitors of M. tuberculosis serine protease Rv3671c | P9WHR9 | inhibition, % at 5.96 µM | 0.048% of 320,000 active; in the data active means inhibition above about 38%;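 further: extracellular domain of Rv3671c used as enzyme; 0% = enzyme with DMSO and 100% = no enzyme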
UGM FP inh = inhibitors of M. tuberculosis UDP-galactopyranose mutase; inhibition, % at 10 µM; 0.06% of 320,000 active; purified UGM, fluorescence polarization probe displacement; P9WIQ1; AID 504406; in the data active means inhibition above about 10%, passing the limit was not always enough
RecA intein inh = blocks M. tuberculosis RecA intein splicing. cell-free RecA intein splicing, fluorescence. inhibition, % (no concentration beside the values). 0.75% of 290,000 active. AID 2221; in the data active means inhibition above about 30%;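 further: 0% = vehicle wells and 100% = reference inhibitor control wells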
An asterisk follows results filed as active; . = no result shown; + = active, no number. Most compounds without a hit are left out; they make up all but 0.97% or so of the library.

SMILES	Mtb betalactam	MazF activator	TcdB GH inh	Rv3671c protease	UGM FP inh	RecA intein inh
OCC1CCCN(C(=S)Nc2ccc(Nc3ccccc3)cc2)C1 (configuration not stated)	-3	-18	11*	6	0	1
CCC(C)NC(=O)CSc1nc2cc(S(=O)(=O)N3CCOCC3)ccc2n1CC (configuration not stated)	4	9	11*	0	0	0
COc1ccc(C(=O)N2C[C@@H]3[C@H](c4ccccc42)[C@@H](CO)N3C(=O)c2cccc(F)c2)cc1	.	.	0	.	.	.
N#Cc1c(-c2ccccc2)nc(SCC(=O)N(c2ccccc2)c2ccccc2)[nH]c1=O	6	-7	0	-14	1	16
Oc1[nH]c2ccccc2c1N=Nc1ccccc1F	39	+	1	-19	4	2
CC(C)=CCC/C(C)=C/CNC(=O)C[C@H]1C[C@H](C(=O)N2CCCCC2)[C@@]2(CCc3ccccc3)c3[nH]c4cc(-c5ccco5)ccc4c3CCN2C1=O	.	75*	.	.	.	.
C[C@H]1CCCCO[C@H](CN(C)S(=O)(=O)c2cccs2)[C@@H](C)CN([C@@H](C)CO)C(=O)c2cc(NS(C)(=O)=O)ccc2O1	.	.	0	.	.	.
C[C@H](CO)N1C[C@H](C)[C@H](CN(C)C(=O)Cc2ccncc2)Oc2ncc(C#CC3(O)CCCC3)cc2C1=O	.	.	2	.	.	.
O=C(N[C@H]1CC[C@@H](CCn2cc(C3CCCC3)nn2)O[C@@H]1CO)c1cccnc1	.	.	0	.	.	.
CN1CCN(C(=O)c2cc3c(c(-c4cccc(-c5ccc(C#N)cc5)c4)n2)[C@H](CCO)N([S@@](=O)C(C)(C)C)C3)CC1	.	.	0	.	.	.
COC(=O)CC1=NN(c2ccc(OC)cc2)C(=O)C1	1	6	0	-56	3	72*
C[C@H]1CN([C@@H](C)CO)C(=O)Cc2cc(N(C)C)ccc2O[C@@H]1CN(C)S(C)(=O)=O	.	.	-9	.	.	.
CC(=O)c1ccc(Nc2ccc(-c3ccccc3F)nn2)cc1	5	15	10*	-6	-1	0
COc1ccc(-c2nc(N)ncc2-c2ccccc2OC)c(O)c1	2	-3	13*	6	-1	0
C#CCOCCOCCOCCNc1nc(N2CCN(C(=O)[C@H]([C@@H](C)CC)n3cc([C@@H](N)Cc4ccc(O)cc4)nn3)CC2)nc(N2CCN(C(=O)[C@H]([C@@H](C)CC)n3cc([C@@H](N)Cc4ccc(O)cc4)nn3)CC2)n1	64	51*	2	7	-3	1
CC(OC(=O)[C@@H](NC(=O)OCc1ccccc1)C(C)C)C(=O)Nc1ccc(N2CCOCC2)cc1 (some centres not stated)	.	1	11*	.	.	.
O=[N+]([O-])c1cc(Br)ccc1NS(=O)(=O)c1ccccc1	.	-8	19*	.	.	.
COC(=O)C1=C(C)N(Cc2ccco2)C(=O)/C1=C\c1ccc(N(C)C)cc1	5	+	.	11	-2	-2
Cc1onc(-c2c(Cl)cccc2Cl)c1C(=O)n1nnc2ccccc21	16	.	.	6	-1	37*
Nc1nc(SCc2ccc(Cl)cc2Cl)ns1	6	4	.	-4	-1	7
O=C(C[C@@H]1C=C[C@@H](NC(=O)c2ccc3c(c2)OCO3)[C@@H](CO)O1)NCc1ccc(F)cc1	.	.	-2	.	.	.
O=C1CN(S(=O)(=O)Cc2ccccc2)C[C@@H]2[C@@H](c3ccc(C#CC4CC4)cc3)[C@@H](CO)N12	.	.	-1	.	.	.
N#C/C(=C\c1ccccc1[N+](=O)[O-])C(=O)NC1CCCCC1	5	423*	1	3	2	19
COc1ccc(NC(=O)N(C)C[C@@H]2Oc3ncc(C#CCC(C)C)cc3C(=O)N([C@H](C)CO)C[C@@H]2C)cc1	.	.	0	.	.	.
CCOc1cc(/C=N/O)ccc1OCc1ccc(C)cc1	74	-4	11*	-8	0	10
C[C@H]1CN([C@@H](C)CO)C(=O)c2cccc(NC(=O)C3CCCCC3)c2O[C@@H]1CN(C)Cc1ccc(C(=O)O)cc1	.	.	-2	.	.	.
N=C(N)c1ccc(Cl)cc1	4	-3	1	7	2	0
Nc1ccc2nc(CN3CCOCC3)[nH]c2c1	3	-12	.	6	1	42*

Source: PubChem BioAssay
